Only a selection was taken, and hits are over-represented in it overall.
Pf Dd2 growth: blocks in vitro growth of P. falciparum Dd2 | Potency, µM (highest dose often 28.9 µM), for the others: at the top dose activity, negative = inhibition, actives largely listed as inhibitors | P. falciparum Dd2 growth, SYBR Green, 72 h | 120,000 compounds, 4.3% hits; active means well fitted inhibition curve with a large enough effect;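 further: plate controls were DMSO vehicle for no effect and reference drug for full effect; nearly all actives have a fitted effect of over 65% in size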
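Infected erythrocytes (Dd2, 0.3% parasitemia, 2.5% hematocrit final) are added to compound in RPMI-1640/Albumax II medium, grown 72 h at 37C in low oxygen, then lysed with saponin/Triton-X containing SYBR Green and read by fluorescence.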
* hit, by the source's call; i = inactive; ! = a repeat was not active; [ ] = remark or other dose. Potency means the concentration at half of the fitted maximal effect.

SMILES | Pf Dd2 growth
O=C(c1ccn[nH]1)N1CCC(c2nc(CCOCC3CCOCC3)no2)C1 (configuration not stated) | 23.3%
Cc1oc2ccc(O)c(CN3CCCC(C)C3)c2c1C(=O)Nc1ccccc1 (configuration not stated) | 0.891µM*
Cc1c(CC(=O)N2CCC(C#N)CC2)c2c(n1Cc1ccccc1)CCCC2=O | -21.7%
Cc1ccc(CNC(=O)c2ccc(Cn3c(SCc4ccccc4F)nc4cccnc43)cc2)cc1 | i
c1csc(-c2[nH]ncc2CNC2CCC3(CCNCC3)CC2)c1 | 9.3%
COCCC1(C(=O)O)CCCN(CCS(C)(=O)=O)C1 (configuration not stated) | -12.6%
CCCc1ncncc1C(=O)NC1CC(c2nnc(CO)n2C2CC2)C1 (configuration not stated) | -1.8%
CCOC(=O)C1(Cc2ccccc2)CCCN(C(=O)c2ccccc2SC)C1 (configuration not stated) | -34.2%
COc1ccc(-c2noc(CC3CCN(C(=O)CCc4ccccc4)CC3)n2)cc1 | 11.2µM*
O=C1NC[C@@H](CCC(=O)N2CCCC2)N2C[C@@H](NCc3ccccc3)C[C@@H]12 | 9.5%[44.1 µM]
Cn1ccnc1CN1CCOC[C@H](Oc2ccccc2)C1 | -26.2%[44.1 µM]
CC1(C)Cc2nc(C(C)(C)C)ncc2C(NC(=O)CCCN2CCCC2=O)C1 (configuration not stated) | -12.7%
CCOC(=O)c1[nH]c2c(c1Cc1ccccc1)C(=O)CC(c1ccc(Cl)cc1)C2 (configuration not stated) | 10µM*
CC1(C(=O)NCCCc2ccccc2)CCCCC(=O)N1 (configuration not stated) | i
NC(=O)COc1ccc(C(=O)N[C@@H]2CN(Cc3ccccn3)CCC[C@H]2O)cc1 | -26.5%[44.1 µM]
COCCNC(=O)[C@H]1C[C@H](Oc2cccnc2)CN1C(=O)Nc1cccc(F)c1 | 7.3%
CCNC(=O)[C@@H]1C[C@@H](NC(=O)Cn2nc(C)cc2N)CN1C1CCOCC1 | 0.8%
O[C@@H]1C[C@@H](c2nnc3n2CCN(Cc2ccc4c(c2)CCO4)C3)N(Cc2cccnc2)C1 | i
CCC(C)NC(=O)C(NC(=O)c1cccc(OC)c1)C1CCN(C(=O)c2cccc(C)c2)CC1 (configuration not stated) | i
Cn1cc(-c2ccccc2F)c2nc(COc3ccccc3)cn2c1=O | i
CNC(=O)[C@@H](c1ccccc1F)N1CCC[C@H]1C(=O)NCc1ccncc1 | 8.1%
O=C(Nc1ccc(Br)cc1)c1ccc(Br)c(S(=O)(=O)N2CCCCC2)c1 | -6.1%
CCNC(=O)c1n[nH]c2c1CN(C(=O)c1cc(F)cc(F)c1)CC2 | 2.7%
CC(=O)NCC(=O)N1CCCC(C(=O)Nc2cccc(-c3ccc(F)cc3)c2)C1 (configuration not stated) | -16.2%
CC(=O)N1CC2(Cc3ccccc31)CN([S+](C)(=O)[O-])C2 | 4.5%[44.1 µM]
SMILES | Pf Dd2 growth
O=C(CNC(=O)c1cnccn1)NC1CCCc2c1[nH]c1c(Cl)cccc21 (configuration not stated) | -6.1%
COc1cccc(-c2ccc(CN3CCCC(c4nc5ccc(C)cc5c(=O)[nH]4)C3)cc2)c1 (configuration not stated) | 7.94µM*!
COc1cc(NC(=O)Cn2c(=O)n(CC3CCC(C(=O)NCCc4ccccc4)CC3)c(=O)c3ccccc32)cc(OC)c1 (configuration not stated) | 0.891µM*
Cc1cccc(C(=O)Nc2cccc(-c3ccc(N4CCN(C)CC4)nn3)c2)c1 | 12.6µM*
CCN(CC1CCCN(CCc2cccc(OC)c2)C1)C(=O)c1cc(C)no1 (configuration not stated) | 10µM*
O=C(c1ccc(N2CC3CC(C2)[C@H]2CCCC(=O)N2C3)nc1)N1CCN(c2cccc(Cl)c2)CC1 (some centres not stated) | -10.6%
O=C(c1ccc2c(c1)N(Cc1ccccc1F)C(=O)c1ccccc1S2(=O)=O)N1CCCC1 | -12.1%
O=C1NCCCCCCN(C(=O)CC2CCCCC2)[C@H]2C[C@H](c3nc(Cc4ccccc4)no3)C[C@@H]12 | -26.0%
COc1cc(Cl)ccc1OCc1nc2c(n1Cc1ccccc1)C(=O)N(Cc1ccccc1C#N)CCN2 | -8.8%
CC1CCCCN1C(=O)CSc1nnc(-c2ccccc2Cl)o1 (configuration not stated) | -18.4%
Cn1cnc(S(=O)(=O)N2CCC3(CC2)NCCc2c3[nH]c3ccccc23)c1 | -8.3%
CCCCc1nn(CC(=O)N2CCC(COC)C2)c(=O)n1Cc1ccccc1 (configuration not stated) | -6.8%
Cc1oc2c(c1C(=O)N1CCN(c3ccccc3)CC1)CN(Cc1ccccc1)CC2 | 5.01µM*
COc1cccc(NC(=O)Nc2cccc(-c3cn4cccnc4n3)c2)c1 | i
Cc1ccc(-c2nnc(Nc3cccc(O)c3)c3ccccc23)cc1S(=O)(=O)N1CCOCC1 | i
Cc1cn2nc(-c3nc(C4CCCN(C(=O)Cc5cccc(F)c5)C4)no3)cc2c(=O)[nH]1 (configuration not stated) | 3.98µM*
CCOC(=O)c1cnc2ccccc2c1Nc1ccc(N2CCOCC2)cc1 | 27.8%
Cc1noc(-c2ccn3c(CNC(=O)c4nccc5ccccc45)nnc3c2)n1 | -29.5%
COCC1CN(S(=O)(=O)c2cc(F)ccc2OC)CC12CCNCC2 (configuration not stated) | -6.7%
COCc1cc(=O)n(CC(=O)Nc2cc(Cl)ccc2C)c(N2CCOCC2)n1 | 19.8%
Cc1n[nH]c(C)c1S(=O)(=O)N(CC(=O)Nc1ccc(C(F)(F)F)cc1)c1ccc(C(C)C)cc1 | -0.1%
O=C(NCc1nnc2cc(-c3nc(C4CC4)no3)ccn12)C1CCCCC1 | i
O=C(O)c1cccc2c1CCN2S(=O)(=O)c1ccccc1F | -24.7%
O=S(=O)(c1cc(F)cc(F)c1)N1CCCC1c1nncn1Cc1ccncc1 (configuration not stated) | 0.8%
CCOc1ccccc1C1NC(=O)N(CC(=O)Nc2ccccc2C)C2=C1C(=O)OC2 (configuration not stated) | i
SMILES | Pf Dd2 growth
CN1CCN(C(=O)c2ccc3c(c2)N(Cc2cccc(Cl)c2)C(=O)c2ccccc2S3(=O)=O)CC1 | i
CC(C)(C)c1ccc(C(=O)Nc2c(C(=O)c3ccc(F)cc3)oc3ccccc23)cc1 | 8.91µM*
O=C(NCc1ccc2c(c1)OCO2)C1CCCN(c2nc3ncccc3o2)C1 (configuration not stated) | -22.9%
COc1cccc([S+](=O)([O-])N2CC3ON=C(C(=O)O)C3C2)c1 (configuration not stated) | 5.0%
Cc1cnc(C2CCOCC2)n1C1CCCNC1 (configuration not stated) | -5.2%
COCc1nc(C2CCCN(C(=O)c3ccccc3OC)C2)no1 (configuration not stated) | 26.0%
COc1cc(CCC(=O)N(C)C2CCc3nn(CC4CC4)c(=O)n3CC2)on1 (configuration not stated) | i
Cc1cc(C)n(CCC(=O)N2CCCC(Cc3nc(C4CCOCC4)no3)C2)n1 (configuration not stated) | 26.4%
COC(=O)c1ccc(Cn2c(SCC(=O)NCc3ccccc3)nc3ccccc32)cc1 | 27.0%
CC1(C)[C@H](Cc2cc(-c3ccc(F)cc3)on2)C[C@@H]1NCc1cccnc1 | 7.94µM*
CCOc1ccc(-c2c(C)nn3c(C)c(C(=O)Nc4cccc(Cl)c4C)cnc23)cc1OCC | i
Cc1ccc(C)c(NC(=O)C2CCN(c3ncnc4c3nc3n4CCCCC3)CC2)c1 | 14.6%

Screens deposited in PubChem BioAssay by National Center for Advancing Translational Sciences (NCATS).
